From PubChem BioAssay come the findings set out here.

Where “and” joins values, the source holds several entries; their conditions need not be identical. Identical values can stand only once. Calls of active or inactive are those of the source.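 Rule for the calls, unless noted: active = compounds whose cell count with miR-34 switched on is under 0.7 times the count with it off; inactive = the rest.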

Test [1] in a line: sensitizers of A549 cells to miR-34 induction, primary screen, imaging, A549 dox-inducible miR-34, nuclei and caspase counts (AID 1347080). The conditions noted are these: A549 miR-34 inducible, Hoechst nuclei count, 48 h.
A short description of test [2]: survival rescue of mitochondrial mutant cells in low glucose, primary screen, MELAS cybrids, Rieske KO mouse fibroblasts, CellTiter-Glo (AID 1508586;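 active = mean z-score across replicates of 1.96 or higher in either the MELAS or the Rieske mutant cell line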;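 note: z relative to plate mean and SD of compound and empty wells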).
Test [3] concerns the target NAD(+) hydrolase SARM1 (Homo sapiens) (UniProt Q6SZW1). The test is described as follows: SARM1 TIR NADase inhibitors, cell lysate, NAD-Glo luminescence (AID 1508614;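 active = compound whose remaining NAD level is above about 45 nM, limit read from the data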;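 note: higher remaining NAD means stronger inhibition of SARM1 NADase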). As to conditions: SAM-TIR HEK293T lysate NADase, at 1 µM, stronger effect = higher value.
The target in test [4] is Mitogen-activated protein kinase 7 (Homo sapiens) (UniProt Q13164). Kind of test: ERK5 transactivation activators in reporter cells, primary screen, cell-based, HTS (AID 1508626;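 active = luciferase signal above three times the same-plate solvent-only control wells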;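 note: luciferase driven by Gal4-ERK5 fusion binding five Gal4 sites before minimal TATA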). The conditions noted are these: HeLa Gal4-ERK5 transactivation, 18 h, at 5 µM, stronger effect = higher value.
Sequence of Mitogen-activated protein kinase 7 (Homo sapiens) (Q13164 whole entry, looked up, the tested form may be a part): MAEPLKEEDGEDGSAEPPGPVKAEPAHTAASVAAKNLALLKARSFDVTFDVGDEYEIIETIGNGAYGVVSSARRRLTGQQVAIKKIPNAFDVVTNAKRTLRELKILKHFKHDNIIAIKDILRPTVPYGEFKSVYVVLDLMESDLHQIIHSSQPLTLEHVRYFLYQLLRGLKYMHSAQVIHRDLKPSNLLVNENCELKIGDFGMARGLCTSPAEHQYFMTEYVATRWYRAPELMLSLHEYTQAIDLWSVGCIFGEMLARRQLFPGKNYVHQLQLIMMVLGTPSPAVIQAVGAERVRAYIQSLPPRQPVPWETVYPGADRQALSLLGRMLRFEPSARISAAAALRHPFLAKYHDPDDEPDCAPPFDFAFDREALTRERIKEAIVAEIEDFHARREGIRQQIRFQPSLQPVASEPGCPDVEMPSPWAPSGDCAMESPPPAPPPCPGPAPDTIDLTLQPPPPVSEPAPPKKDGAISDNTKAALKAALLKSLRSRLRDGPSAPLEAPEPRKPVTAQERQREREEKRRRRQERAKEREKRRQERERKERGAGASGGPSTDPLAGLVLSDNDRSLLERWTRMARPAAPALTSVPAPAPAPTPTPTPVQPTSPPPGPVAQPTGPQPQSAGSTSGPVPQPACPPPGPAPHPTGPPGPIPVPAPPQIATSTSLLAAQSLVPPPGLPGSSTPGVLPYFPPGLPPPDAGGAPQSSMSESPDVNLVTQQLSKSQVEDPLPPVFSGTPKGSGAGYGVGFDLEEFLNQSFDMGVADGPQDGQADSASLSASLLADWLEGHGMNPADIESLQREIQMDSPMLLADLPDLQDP
The nature of test [5]: LFS_MB_P medulloblastoma growth inhibition, cell-based, chromothripsis tumors, cisplatin or BGB combos (AID 1671449; in the data active = inhibition above about 80%;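 note: cells exposed for 96 hours; 0% = vehicle DMSO and 100% = killing by high DMSO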). The conditions noted are these: LFS_MB_P medulloblastoma cells.
A short description of test [6]: HDN33 neuroblastoma growth inhibition, cell-based, chromothripsis tumors, cisplatin or BGB combos (AID 1671450; in the data active = inhibition above about 80%;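 note: cells exposed to compound for four days; 0% = vehicle DMSO and 100% = cell killing by high DMSO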). The conditions noted are these: HDN33 neuroblastoma cells, stronger effect = higher value.
Test [7] in a line: ICB984 medulloblastoma cell growth inhibition, synergistic combos for chromothripsis tumors, cisplatin or BGB combos (AID 1671451; call rule not given here;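 note: cells exposed for 96 hours before readout; 0% = vehicle DMSO and 100% = killing by high DMSO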). As to conditions: ICB984 medulloblastoma cells, drug combinations, stronger effect = higher value.
Test [8] can be described thus: LFS_MB_1R medulloblastoma cell growth inhibition, synergistic combos for chromothripsis tumors, cisplatin or BGB combos (AID 1671452; in the data active = inhibition above about 80%;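 note: cells exposed for 96 hours before readout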). As to conditions: LFS_MB_1R medulloblastoma cells, stronger effect = higher value.
Test [9] is described as follows: HTB85 osteosarcoma cell growth inhibition, synergistic combos for chromothripsis tumors, BGB or cisplatin IC20 combos (AID 1671453; in the data active = inhibition above about 80%;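 note: cells exposed for 96 hours before readout; 0% = vehicle DMSO and 100% = high DMSO killing control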). The conditions noted are these: HTB85 osteosarcoma cells, drug combinations, stronger effect = higher value.
Test [10] is described as follows: CRL2098 osteosarcoma cell growth inhibition, synergistic combos for chromothripsis tumors, BGB or cisplatin IC20 combos (AID 1671454; in the data active = inhibition above about 80%;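 note: cells exposed for 96 h before readout; 0% = vehicle DMSO and 100% = killing by high DMSO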). As to conditions: CRL2098 osteosarcoma cells, drug combinations, stronger effect = higher value.
Test [11] in a line: HD-MB03 medulloblastoma cell growth inhibition, synergistic combos for chromothripsis tumors, BGB or cisplatin IC20 combos (AID 1671455; in the data active = inhibition above about 83%;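 note: 0% = vehicle DMSO and 100% = high DMSO as cytotoxic control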). The conditions noted are these: HD-MB03 medulloblastoma cells, stronger effect = higher value.
Test [12] is described as follows: viability rescue of complex I mutant cybrids, primary screen, cell-based, galactose medium, ATP luminescence (AID 1645843;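 active = z-score of at least 1.8 in each of two replicates, scored against plate mean and spread of sample wells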;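 note: positive z means more ATP and so rescue of galactose-driven cybrid death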). As to conditions: complex I mutant cybrid cells, 72 h, stronger effect = higher value.
Where [13] appears, read: stronger effect = lower value, cell number ratio, induced over uninduced.
Setting [14] is: measured here: relative caspase fold change +Dox/-Dox.
Setting [15] is: measured here: total cells with miR-34 induction, stronger effect = lower value.
Setting [16] is: measured here: total cells without miR-34 induction.
[17] abbreviates: MELAS cybrid survival, CellTiter-Glo 48 h, stronger effect = higher value.
Setting [18] is: Rieske KO mouse fibroblast survival, CellTiter-Glo 72 h.
The mark [19] stands for this setting: measured here: combination with BGB IC40, at 0.05 µM.

Sequence of NAD(+) hydrolase SARM1 (Homo sapiens) (Q6SZW1 whole entry, looked up, the tested form may be a part): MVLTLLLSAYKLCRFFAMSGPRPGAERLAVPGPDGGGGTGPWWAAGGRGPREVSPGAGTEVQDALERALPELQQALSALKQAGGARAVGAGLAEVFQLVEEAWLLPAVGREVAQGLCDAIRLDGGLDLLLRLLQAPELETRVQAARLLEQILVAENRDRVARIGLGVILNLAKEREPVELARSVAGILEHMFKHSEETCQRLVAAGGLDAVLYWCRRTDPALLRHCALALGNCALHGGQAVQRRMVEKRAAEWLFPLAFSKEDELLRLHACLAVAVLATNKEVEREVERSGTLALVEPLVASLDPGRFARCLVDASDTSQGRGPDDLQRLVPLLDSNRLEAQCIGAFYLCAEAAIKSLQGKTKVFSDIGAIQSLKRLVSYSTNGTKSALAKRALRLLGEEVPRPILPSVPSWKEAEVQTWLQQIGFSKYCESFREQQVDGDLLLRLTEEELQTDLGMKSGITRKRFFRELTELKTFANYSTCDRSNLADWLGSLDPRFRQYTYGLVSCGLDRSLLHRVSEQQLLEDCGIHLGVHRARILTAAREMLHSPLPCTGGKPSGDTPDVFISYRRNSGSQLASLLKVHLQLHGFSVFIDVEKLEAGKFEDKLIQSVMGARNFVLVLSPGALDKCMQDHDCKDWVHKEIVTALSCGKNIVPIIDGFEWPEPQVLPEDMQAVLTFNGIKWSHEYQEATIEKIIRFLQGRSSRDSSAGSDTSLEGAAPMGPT

The term inhibition denotes the drop in the measured response relative to a control, in per cent. In the case of `O=C(O)P(=O)(O)O`, the fold change was 0.897 (inactive) and 0.894 (inactive) in test [1] (setting [13]); 0.852 and 3.28 in [1] (setting [14]). Moreover, the cell count in [1] (setting [15]) was 8080 and 11700; in test [1] (setting [16]), 9010 and 13100. In addition, the z-score was -0.331 (inactive) in test [2] (setting [17]) and -0.123 in test [2] (setting [18]). Further, in test [3], the remaining NAD is 10 nM (inactive). Also, the luciferase signal in test [4] was 16 AU (inactive). Also, the inhibition in test [5] (at 0.5 µM, stronger effect = higher value) is -17.5% (inactive); in test [5] (measured here: combination with BGB IC20, at 0.005 µM), -17.5%; in test [5] (measured here: combination with BGB IC40, at 0.005 µM), -19.7%; in test [5] (setting [19]), -16.3%; in test [5] (measured here: combination with cisplatin, at 0.5 µM, stronger effect = higher value), -28.3%; in test [5] (measured here: combination with cisplatin, at 5 µM, stronger effect = higher value) it was -12.6%. In addition, the inhibition is -58% in test [6] (BGB combo, at 5 µM); -36.9% (inactive) in test [6] (at 0.5 µM); -60.9% in [6] (cisplatin combo, at 5 µM); -38.1% in test [6] (measured here: with BGB IC20 combination, at 0.5 µM); -23.4% in test [6] (measured here: with cisplatin IC20 combination, at 0.5 µM); -52.1% in test [6] (single agent, at 5 µM). Further, the inhibition was -19.7% in test [7] (BGB IC20 combo, at 0.005 µM); -25.3% in [7] (BGB IC40 combo, at 0.005 µM); -29.6% in test [7] (BGB IC40 combo, at 0.05 µM); -22.4% (inactive) in test [7] (at 0.5 µM); -29.6% in test [7] (cisplatin combo, at 0.05 µM); -36.7% in test [7] (cisplatin combo, at 0.5 µM). Further, the inhibition in [7] (cisplatin combo, at 5 µM) was -14%; in test [7] (measured here: 5 uM single agent, at 5 µM), -14.5%; in test [8] (at 0.5 µM), -51.1% (inactive); in test [8] (setting [19]) it was -50.8%; in test [8] (measured here: combination with cisplatin, at 0.5 µM), -81.2%; in [8] (measured here: combination with cisplatin, at 5 µM), -40.9%. The inhibition in test [9] (at 0.5 µM) was -23.4% (inactive); in test [9] (measured here: with BGB IC20, at 0.5 µM), -66.1%; in test [9] (measured here: with BGB IC20, at 5 µM) it was -35%; in test [9] (measured here: with cisplatin IC20, at 0.5 µM), 20.5%; in test [9] (measured here: with cisplatin IC20, at 5 µM), -22.8%; in [9] (single agent, at 5 µM) it was -25.8%. The inhibition was -107% (inactive) in test [10] (at 0.5 µM); -77.3% in test [10] (measured here: combination with BGB at IC20, at 0.5 µM); -148% in [10] (measured here: combination with cisplatin at IC20, at 0.5 µM); -14.1% (inactive) in test [11] (at 0.5 µM); -16% in test [11] (measured here: combo with BGB at IC20, at 0.5 µM); -17.1% in [11] (measured here: combo with cisplatin at IC20, at 0.5 µM).

Take `CN1CCN(c2c(F)cc3c(=O)c(C(=O)O)cn4c3c2SCC4)CC1`: the fold change in test [1] (setting [13]) was 0.974 (inactive) and 0.992 (inactive) and 0.895 (inactive); in test [1] (setting [14]), 0.702 and 1.33 and 0.919. For the same compound, the cell count in [1] (setting [15]) is 7420 and 9770 and 9480; in [1] (setting [16]), 7610 and 9850 and 10600. Also, the z-score in test [2] (setting [17]) was 0.206 (inactive) and 0.665 (inactive); in [2] (setting [18]), 0.617 and -0.349; in test [12], -0.175 (inactive) and 0.05 (inactive). The remaining NAD in [3] is 10 nM (inactive).

For `CC(C)(O)c1ccccc1CC[C@@H](SCC1(CC(=O)O)CC1)c1cccc(/C=C/c2ccc3ccc(Cl)cc3n2)c1`, the fold change in test [1] (setting [13]) was 0.896 (inactive); in test [1] (setting [14]), 1.4. The results for the cell count in test [1] (setting [15]) and in test [1] (setting [16]) were 9780 and 10900, respectively. Also, the z-score in test [2] (setting [17]) was 0.313 (inactive) and -0.452 (inactive); in test [2] (setting [18]), 0.134 and -0.566; in test [12] it was 0.48 (inactive). In addition, the remaining NAD in [3] is 10 nM (inactive).

For `CC(=O)Nc1ccc(CC(=O)O)cc1`, the fold change in test [1] (setting [13]) is 0.951 (inactive); in test [1] (setting [14]), 1.68. In addition, the cell count is 9700 in test [1] (setting [15]) and 10200 in test [1] (setting [16]). Besides, the figures for the z-score in [2] (setting [17]), in test [2] (setting [18]) and in [12] were -0.406 (inactive), -0.418 and 0.87 (inactive), respectively. Besides, the remaining NAD in [3] was 10 nM (inactive).
